Records with an inconclusive call do not appear. The source made the active and inactive calls. Rule for the calls, unless noted: active = hit-call score of the fitted dose curve at least 0.9, where 1 is the maximum; inconclusive = response in the unintended direction; inactive = score below 0.9.
What was measured:
[1] = target: Nuclear receptor subfamily 1 group I member 3 (Homo sapiens) (UniProt Q14994); assay: ATG_CAR_TRANS: Attagene TRANS-FACTORIAL HepG2 Assay for human Constitutive Androstane Receptor (CAR) (AID 2282969); conditions: HepG2 Attagene TRANS-FACTORIAL CAR reporter;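 note: activators raise reporter mRNA above DMSO so AC50 marks induction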
Method in brief: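 HepG2 cells transiently transfected with GAL4-UAS reporter units; TRANS format reads activity of exogenous chimeric NR-Gal4 protein. After 24 h dosing, reporter mRNA quantified by RT-PCR, 6-FAM labelling and capillary electrophoresis; gain of signal fitted against DMSO.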

[2] = target: X-box-binding protein 1 (Homo sapiens) (UniProt P17861); assay: ATG_Xbp1_CIS: Attagene CIS-FACTORIAL HepG2 Assay for human X-box Binding Protein 1 (XBP1) (AID 2282972; active = hit-call score of the fitted dose curve at least 0.9, where 1 is the maximum; inactive = score below 0.9); conditions: HepG2 XBP1 cis-element reporter, Attagene multiplex; actives raise or lower the signal
Method in brief: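 HepG2 cells transiently transfected with cis-regulated multiple reporter transcription units; endogenous transcription factor activity measured 24 hours after chemical dosing. Reporter mRNA quantified by RT-PCR, 6-FAM primer extension, HpaI digestion and capillary electrophoresis; bidirectional fitting versus DMSO.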

[3] = ATG_M_19_TRANS: Attagene TRANS-FACTORIAL HepG2 Assay for M19 Transcription Factor (Internal Marker) (AID 2282974); conditions: HepG2 Attagene TRANS-FACTORIAL M19 internal marker reporter
Method in brief: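 Reporter mRNA induction was measured in transfected HepG2 cells 24 h after dosing. Endpoint fitted upward relative to DMSO and serves as a background control within the multiplexed TRANS panel.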

[4] = target: Glucocorticoid receptor (Homo sapiens) (UniProt P04150); assay: ATG_GR_TRANS: Attagene TRANS-FACTORIAL HepG2 Assay for human Glucocorticoid Receptor (GR) (AID 2282978); conditions: HepG2 Attagene TRANS GR reporter, mRNA transcription;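 note: activators score as hits since higher reporter transcript over DMSO is fitted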
Method in brief: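 Reporter transcript levels, detected by fluorescence after RT-PCR and capillary electrophoresis, served as the endpoint. HepG2 cells bearing transfected GAL4-UAS reporters responsive to NR-GAL4 chimeras were incubated with compound 24 h; DMSO defined baseline.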

[5] = target: Bile acid receptor (Homo sapiens) (UniProt Q96RI1); assay: ATG_FXR_TRANS: Attagene TRANS-FACTORIAL HepG2 Assay for Farnesoid X Receptor (FXR) (AID 2282979); conditions: HepG2 Attagene TRANS FXR-GAL4 reporter transcription;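 note: hits raise reporter mRNA above DMSO so AC50 marks FXR activation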
Method in brief: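 HepG2 cells transiently transfected with reporter constructs in which a chimeric FXR-GAL4 protein drives a GAL4-UAS reporter; 24 h compound exposure. Reporter mRNA measured by RT-PCR, FAM labelling, HpaI digestion and capillary electrophoresis; gain-of-signal versus DMSO.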

[6] = target: Oxysterols receptor LXR-beta (Homo sapiens) (UniProt P55055); assay: ATG_LXRb_TRANS: Attagene TRANS-FACTORIAL HepG2 Assay for human Liver X Receptor beta (LXRb) (AID 2282981); conditions: HepG2 Attagene TRANS GAL4-LXRb reporter, mRNA
Method in brief: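 HepG2 cells transiently transfected with GAL4-UAS reporter units for chimeric NR-Gal4 proteins, dosed for 24 h. Reporter transcripts measured by RT-PCR and capillary electrophoresis; gain-of-signal fitting relative to DMSO.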

[7] = target: Hepatocyte nuclear factor 4-alpha (Homo sapiens) (UniProt P41235); assay: ATG_HNF4a_TRANS: Attagene TRANS-FACTORIAL HepG2 Assay for human Hepatocyte Nuclear Factor 4 alpha (HNF4a) (AID 2282982); conditions: HepG2 HNF4a transactivation reporter, mRNA readout
Method in brief: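 HepG2 cells transiently transfected with HNF4a-Gal4 chimera and GAL4-UAS reporter units, dosed for 24 h. Reporter mRNA measured by RT-PCR, fluorescent primer extension and capillary electrophoresis; gain-of-signal fitted relative to DMSO.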

[8] = ATG_M_32_TRANS: Attagene TRANS-FACTORIAL HepG2 Assay for M32 Transcription Factor (Internal Marker) (AID 2282984); conditions: HepG2 Attagene TRANS M32 internal marker reporter
Method in brief: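 HepG2 cells transiently transfected with GAL4-UAS reporter units, dosed for 24 hours. Reporter mRNA quantified by RT-PCR, 6-FAM labelling, HpaI digestion and capillary electrophoresis; internal-marker signal fitted upward relative to DMSO.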

[9] = target: Transcriptional activator Myb (Homo sapiens) (UniProt P10242); assay: ATG_Myb_CIS: Attagene CIS-FACTORIAL HepG2 Assay for human Myeloblastosis (Myb) Proto-Oncogene Transcription Factor (AID 2282986; active = hit-call score of the fitted dose curve at least 0.9, where 1 is the maximum; inactive = score below 0.9); conditions: HepG2 Attagene CIS-FACTORIAL Myb reporter transcription; actives raise or lower the signal
Method in brief: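 Transiently transfected HepG2 cells, treated 24 h. Reporter mRNA quantified by RT-PCR/capillary electrophoresis; bidirectional fit relative to DMSO.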

[10] = target: Nuclear respiratory factor 1 (Homo sapiens) (UniProt Q16656); assay: ATG_NRF1_CIS: Attagene CIS-FACTORIAL HepG2 Assay for human Nuclear Respiratory Factor 1 (NRF1) Orphan Gene (AID 2282987; active = hit-call score of the fitted dose curve at least 0.9, where 1 is the maximum; inactive = score below 0.9); conditions: HepG2 NRF1 cis-element reporter, Attagene multiplex; actives raise or lower the signal
Method in brief: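 Cells (HepG2, transient MRTU transfection) are exposed to compound for 24 h, then RNA isolated and reporter mRNA amplified and fluorescently labelled. Fragments are separated by capillary electrophoresis; signal change is fitted bidirectionally relative to DMSO.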

[11] = ATG_NFI_CIS: Attagene CIS-FACTORIAL HepG2 Assay for human Nuclear Factor I (NFI) (AID 2282989; active = hit-call score of the fitted dose curve at least 0.9, where 1 is the maximum; inactive = score below 0.9); conditions: HepG2 cis-regulatory reporter, NFI response element transcription; actives raise or lower the signal
Method in brief: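 Endogenous TF activity in HepG2 cells transiently transfected with cis-element-driven multiplexed reporter units, read 24 h after dosing. Reporter mRNA quantified by RT-PCR, 6-FAM labelling, HpaI digestion and capillary electrophoresis; bidirectional fit versus DMSO.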

[12] = target: Myc proto-oncogene protein (Homo sapiens) (UniProt P01106); assay: ATG_Myc_CIS: Attagene CIS-FACTORIAL HepG2 Assay for human Myelocytomatosis (Myc) Proto-Oncogene Transcription Factor (AID 2282990; active = hit-call score of the fitted dose curve at least 0.9, where 1 is the maximum; inactive = score below 0.9); conditions: HepG2, Attagene cis-reporter transcription factor activity; actives raise or lower the signal
Method in brief: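 Transiently transfected HepG2 cells bearing cis-promoter reporter units for endogenous transcription factors; 24 h exposure. Reporter mRNA measured by RT-PCR, 6-FAM primer extension, HpaI cut and capillary electrophoresis; bidirectional fit relative to DMSO.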

[13] = ATG_GAL4_TRANS: Attagene TRANS-FACTORIAL HepG2 Assay for GAL4 (Internal Marker) (AID 2282976); conditions: HepG2 Attagene TRANS GAL4 internal marker reporter
Method in brief: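 HepG2 cells transiently transfected with multiplexed GAL4-UAS reporter constructs were dosed for 24 h. Reporter mRNA was measured by RT-PCR, 6-FAM primer extension, HpaI digestion and capillary electrophoresis, and gain of signal was fitted relative to DMSO.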

[14] = target: Oxysterols receptor LXR-alpha (Homo sapiens) (UniProt Q13133); assay: ATG_LXRa_TRANS: Attagene TRANS-FACTORIAL HepG2 Assay for human Liver X Receptor alpha (LXRa) (AID 2282980); conditions: HepG2 Attagene TRANS reporter, LXRa transactivation
Method in brief: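 HepG2 cells were transiently transfected with multiplexed reporter units driven by chimeric LXRa–GAL4 fusion proteins, then dosed for 24 h. Reporter mRNA was quantified by RT-PCR, fluorescent labelling and capillary electrophoresis; gain of signal fitted against DMSO baseline.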

[15] = ATG_M_06_TRANS: Attagene TRANS-FACTORIAL HepG2 Assay for M06 Transcription Factor (Internal Marker) (AID 2282983); conditions: HepG2 Attagene TRANS M06 internal marker reporter
Method in brief: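 HepG2 cells transiently transfected with multiplexed GAL4-UAS reporter transcription units; after 24 h compound exposure, reporter mRNA measured by RT-PCR, FAM-labelled primer extension, HpaI digestion and capillary electrophoresis. Gain-of-signal fitted versus DMSO baseline; background control readout.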

[16] = target: Estrogen receptor (Homo sapiens) (UniProt P03372); assay: ATG_ERa_TRANS: Attagene TRANS-FACTORIAL HepG2 Assay for human Estrogen Receptor alpha (ERa) (AID 2282970); conditions: HepG2 Attagene TRANS ERa GAL4 reporter, mRNA
Method in brief: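 HepG2 cells transiently transfected with multiplexed GAL4-UAS reporter units; ERa activity read via exogenous chimeric NR-Gal4 protein. After 24 hour compound exposure, reporter mRNA measured by RT-PCR with 6-FAM labelling and capillary electrophoresis; gain-of-signal fitted relative to DMSO.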

[17] = target: Steroid hormone receptor ERR1 (Homo sapiens) (UniProt P11474); assay: ATG_ERRa_TRANS: Attagene TRANS-FACTORIAL HepG2 Assay for human Estrogen-Related Receptor alpha (ERRa) (AID 2282971); conditions: HepG2 Attagene TRANS reporter, ERRa transactivation
Method in brief: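 HepG2 cells transiently transfected with multiplexed GAL4-UAS reporter units reading chimeric ERRa-Gal4 activity; 24 h compound exposure. Reporter mRNA measured by RT-PCR, 6-FAM labelling, HpaI digest and capillary electrophoresis; gain of signal fitted versus DMSO baseline.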

[18] = target: Nuclear receptor subfamily 4 group A member 2 (Homo sapiens) (UniProt P43354); assay: ATG_NURR1_TRANS: Attagene TRANS-FACTORIAL HepG2 Assay for human Nuclear Receptor Related Protein 1 (NURR1) (AID 2282985); conditions: HepG2 Attagene TRANS reporter, mRNA readout
Method in brief: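 HepG2 cells transiently transfected with NURR1-Gal4 chimera and GAL4-UAS reporter units; after 24 hr compound exposure, reporter mRNA quantified by RT-PCR and capillary electrophoresis; gain of signal fitted against DMSO.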

[19] = target: Estrogen-related receptor gamma (Homo sapiens) (UniProt P62508); assay: ATG_ERRg_TRANS: Attagene TRANS-FACTORIAL HepG2 Assay for human Estrogen-Related Receptor gamma (ERRg) (AID 2282977); conditions: HepG2 Attagene TRANS reporter, ERRg transactivation;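 note: hits increase reporter signal over DMSO so potencies reflect activators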
Method in brief: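 HepG2 cells transiently transfected with multiplexed GAL4-UAS reporter units driven by chimeric NR-Gal4 proteins; 24 h exposure. Reporter mRNA quantified by RT-PCR, fluorescent labelling, HpaI digestion and capillary electrophoresis; gain of signal vs DMSO.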

Measured: AC50

Sequence of Oxysterols receptor LXR-alpha (Homo sapiens) (Q13133 whole entry, looked up, the tested form may be a part): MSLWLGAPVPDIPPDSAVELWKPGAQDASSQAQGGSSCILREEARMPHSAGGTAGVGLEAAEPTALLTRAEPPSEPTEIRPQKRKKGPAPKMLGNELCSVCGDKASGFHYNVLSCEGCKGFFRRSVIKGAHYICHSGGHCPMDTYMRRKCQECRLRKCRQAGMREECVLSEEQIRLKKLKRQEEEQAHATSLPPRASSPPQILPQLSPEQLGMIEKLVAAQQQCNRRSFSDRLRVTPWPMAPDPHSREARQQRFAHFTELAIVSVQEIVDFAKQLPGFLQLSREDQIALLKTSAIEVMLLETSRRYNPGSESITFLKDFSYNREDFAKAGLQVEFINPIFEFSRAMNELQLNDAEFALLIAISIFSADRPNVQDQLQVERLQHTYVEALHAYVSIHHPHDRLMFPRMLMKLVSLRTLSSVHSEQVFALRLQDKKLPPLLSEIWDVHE
Sequence of Bile acid receptor (Homo sapiens) (Q96RI1 whole entry, looked up, the tested form may be a part): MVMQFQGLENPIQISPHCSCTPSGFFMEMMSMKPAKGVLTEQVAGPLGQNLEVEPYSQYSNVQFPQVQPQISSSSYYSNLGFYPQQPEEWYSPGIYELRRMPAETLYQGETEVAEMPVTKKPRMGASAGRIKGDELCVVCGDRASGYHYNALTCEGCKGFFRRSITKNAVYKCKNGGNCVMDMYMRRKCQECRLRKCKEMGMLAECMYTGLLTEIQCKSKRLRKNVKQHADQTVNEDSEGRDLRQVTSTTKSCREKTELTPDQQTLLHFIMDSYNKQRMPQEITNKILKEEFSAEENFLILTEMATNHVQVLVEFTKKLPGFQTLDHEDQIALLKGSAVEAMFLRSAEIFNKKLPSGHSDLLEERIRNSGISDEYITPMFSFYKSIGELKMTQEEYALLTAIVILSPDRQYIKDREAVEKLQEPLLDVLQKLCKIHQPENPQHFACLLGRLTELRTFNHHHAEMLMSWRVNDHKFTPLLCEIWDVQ
Sequence of Oxysterols receptor LXR-beta (Homo sapiens) (P55055 whole entry, looked up, the tested form may be a part): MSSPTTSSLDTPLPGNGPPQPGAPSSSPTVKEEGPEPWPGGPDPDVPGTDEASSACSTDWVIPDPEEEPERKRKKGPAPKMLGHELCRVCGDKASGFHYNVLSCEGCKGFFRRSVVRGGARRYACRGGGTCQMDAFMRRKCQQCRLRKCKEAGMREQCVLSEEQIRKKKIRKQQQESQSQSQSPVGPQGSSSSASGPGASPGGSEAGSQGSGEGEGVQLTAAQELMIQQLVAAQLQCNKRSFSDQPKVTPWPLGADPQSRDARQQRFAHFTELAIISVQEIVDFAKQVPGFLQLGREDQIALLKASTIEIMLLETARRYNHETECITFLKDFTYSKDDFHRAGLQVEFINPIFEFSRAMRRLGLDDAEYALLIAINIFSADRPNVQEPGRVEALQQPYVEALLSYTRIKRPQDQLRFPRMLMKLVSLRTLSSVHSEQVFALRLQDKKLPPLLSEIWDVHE
Sequence of Nuclear receptor subfamily 1 group I member 3 (Homo sapiens) (Q14994 whole entry, looked up, the tested form may be a part): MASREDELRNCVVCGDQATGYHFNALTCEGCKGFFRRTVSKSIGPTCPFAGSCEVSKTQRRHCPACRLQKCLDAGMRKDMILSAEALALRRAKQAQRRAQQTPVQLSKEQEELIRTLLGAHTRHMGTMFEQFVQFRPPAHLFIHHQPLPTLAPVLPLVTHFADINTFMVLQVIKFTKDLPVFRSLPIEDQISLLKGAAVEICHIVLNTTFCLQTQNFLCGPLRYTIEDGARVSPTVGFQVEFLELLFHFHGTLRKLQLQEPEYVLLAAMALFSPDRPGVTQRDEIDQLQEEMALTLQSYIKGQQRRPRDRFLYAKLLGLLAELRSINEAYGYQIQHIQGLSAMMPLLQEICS
Sequence of X-box-binding protein 1 (Homo sapiens) (P17861 whole entry, looked up): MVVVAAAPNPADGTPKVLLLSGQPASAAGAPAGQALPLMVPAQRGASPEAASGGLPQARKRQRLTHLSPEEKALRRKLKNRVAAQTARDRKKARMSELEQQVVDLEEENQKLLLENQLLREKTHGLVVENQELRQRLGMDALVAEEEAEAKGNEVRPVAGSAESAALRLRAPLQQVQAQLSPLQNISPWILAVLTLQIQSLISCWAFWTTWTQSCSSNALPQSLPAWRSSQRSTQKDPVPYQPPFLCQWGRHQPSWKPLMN
Sequence of Transcriptional activator Myb (Homo sapiens) (P10242 whole entry, looked up): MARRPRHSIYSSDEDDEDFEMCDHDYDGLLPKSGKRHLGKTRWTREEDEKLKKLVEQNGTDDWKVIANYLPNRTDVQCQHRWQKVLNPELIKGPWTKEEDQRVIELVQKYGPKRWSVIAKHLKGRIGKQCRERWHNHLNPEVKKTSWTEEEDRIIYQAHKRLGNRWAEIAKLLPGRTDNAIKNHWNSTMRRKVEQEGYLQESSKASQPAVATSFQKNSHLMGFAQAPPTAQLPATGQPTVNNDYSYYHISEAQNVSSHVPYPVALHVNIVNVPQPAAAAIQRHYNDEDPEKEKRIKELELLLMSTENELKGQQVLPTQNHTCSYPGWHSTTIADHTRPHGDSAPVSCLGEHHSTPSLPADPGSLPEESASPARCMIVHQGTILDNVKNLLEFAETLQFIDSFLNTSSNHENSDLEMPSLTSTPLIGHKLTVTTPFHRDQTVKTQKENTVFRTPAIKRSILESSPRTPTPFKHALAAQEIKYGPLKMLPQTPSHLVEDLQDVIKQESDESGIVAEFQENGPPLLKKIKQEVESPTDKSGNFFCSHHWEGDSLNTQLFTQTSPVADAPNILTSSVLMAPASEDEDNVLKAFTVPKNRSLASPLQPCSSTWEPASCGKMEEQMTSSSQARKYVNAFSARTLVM
Sequence of Nuclear respiratory factor 1 (Homo sapiens) (Q16656 whole entry, looked up, the tested form may be a part): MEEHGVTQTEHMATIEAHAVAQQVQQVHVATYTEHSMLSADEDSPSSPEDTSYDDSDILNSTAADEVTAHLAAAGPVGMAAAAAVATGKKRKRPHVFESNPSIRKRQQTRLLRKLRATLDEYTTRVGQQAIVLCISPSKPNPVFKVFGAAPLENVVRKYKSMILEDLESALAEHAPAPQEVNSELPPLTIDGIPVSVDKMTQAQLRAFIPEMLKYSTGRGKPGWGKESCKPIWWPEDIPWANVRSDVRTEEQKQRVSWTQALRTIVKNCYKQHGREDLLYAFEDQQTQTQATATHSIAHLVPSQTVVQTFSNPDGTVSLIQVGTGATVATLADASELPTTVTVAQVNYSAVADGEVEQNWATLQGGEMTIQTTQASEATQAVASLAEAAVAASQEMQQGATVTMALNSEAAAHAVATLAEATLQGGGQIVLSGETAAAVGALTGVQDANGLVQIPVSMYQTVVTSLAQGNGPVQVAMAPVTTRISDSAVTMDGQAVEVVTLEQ
Sequence of Estrogen receptor (Homo sapiens) (P03372 whole entry, looked up, the tested form may be a part): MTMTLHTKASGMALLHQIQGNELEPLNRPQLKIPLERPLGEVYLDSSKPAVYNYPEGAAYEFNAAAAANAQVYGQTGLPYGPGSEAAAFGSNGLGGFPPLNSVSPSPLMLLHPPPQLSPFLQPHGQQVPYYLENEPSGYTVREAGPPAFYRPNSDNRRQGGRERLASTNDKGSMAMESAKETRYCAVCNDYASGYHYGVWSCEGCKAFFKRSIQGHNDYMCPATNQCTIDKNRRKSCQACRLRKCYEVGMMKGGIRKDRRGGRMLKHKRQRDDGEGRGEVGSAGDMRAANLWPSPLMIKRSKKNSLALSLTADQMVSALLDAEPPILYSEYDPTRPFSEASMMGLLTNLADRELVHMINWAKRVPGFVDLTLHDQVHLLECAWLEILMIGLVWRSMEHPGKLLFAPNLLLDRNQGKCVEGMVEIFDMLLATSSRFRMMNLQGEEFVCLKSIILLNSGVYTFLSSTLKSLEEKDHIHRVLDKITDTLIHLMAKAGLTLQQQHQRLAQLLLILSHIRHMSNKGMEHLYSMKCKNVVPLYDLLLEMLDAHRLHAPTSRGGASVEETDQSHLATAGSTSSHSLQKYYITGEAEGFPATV
Sequence of Myc proto-oncogene protein (Homo sapiens) (P01106 whole entry, looked up): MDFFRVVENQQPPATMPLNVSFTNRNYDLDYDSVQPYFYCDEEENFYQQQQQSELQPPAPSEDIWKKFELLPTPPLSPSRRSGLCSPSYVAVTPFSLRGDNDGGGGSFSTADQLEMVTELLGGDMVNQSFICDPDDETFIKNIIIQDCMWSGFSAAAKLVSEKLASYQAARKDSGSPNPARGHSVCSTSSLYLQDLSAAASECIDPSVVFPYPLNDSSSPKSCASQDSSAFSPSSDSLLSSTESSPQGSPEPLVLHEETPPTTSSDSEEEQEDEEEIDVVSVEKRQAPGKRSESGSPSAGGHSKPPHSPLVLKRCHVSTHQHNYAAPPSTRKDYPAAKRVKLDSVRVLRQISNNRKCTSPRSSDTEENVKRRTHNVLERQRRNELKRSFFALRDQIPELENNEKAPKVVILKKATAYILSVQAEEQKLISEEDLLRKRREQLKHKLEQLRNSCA
Sequence of Steroid hormone receptor ERR1 (Homo sapiens) (P11474 whole entry, looked up, the tested form may be a part): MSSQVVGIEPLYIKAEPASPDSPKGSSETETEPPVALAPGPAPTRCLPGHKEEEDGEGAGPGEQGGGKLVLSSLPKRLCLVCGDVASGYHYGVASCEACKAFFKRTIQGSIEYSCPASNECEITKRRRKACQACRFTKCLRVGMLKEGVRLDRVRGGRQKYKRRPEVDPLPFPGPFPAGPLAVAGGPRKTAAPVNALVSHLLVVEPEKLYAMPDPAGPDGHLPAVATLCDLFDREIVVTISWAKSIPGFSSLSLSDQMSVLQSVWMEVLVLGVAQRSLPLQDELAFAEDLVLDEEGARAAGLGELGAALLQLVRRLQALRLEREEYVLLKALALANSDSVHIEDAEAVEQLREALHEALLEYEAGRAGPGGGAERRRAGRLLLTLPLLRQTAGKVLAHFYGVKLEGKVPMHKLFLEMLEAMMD

Cc1cc(Cl)ccc1O
not listed: [13] | [14] | [15] | [16] | [17] | [18] | [19]
inactive: all other assays above

CNC(=O)O/N=C/C(C)(C)S(C)(=O)=O
inactive: [1] | [2] | [3] | [8] | [11] | [12]

CC[N+](CC)(CC)CC
inactive: [1] | [2] | [13] | [4] | [14] | [8] | [11] | [12]

Cc1cc(Cl)ccc1N
not listed: [5] | [6] | [7] | [10] | [16] | [17] | [18] | [19]
inactive: all other assays above

N#Cc1cccnc1
not listed: [1] | [4] | [5] | [7] | [8] | [14] | [15] | [19]
inactive: all other assays above

ClCCCCl
inactive: [1] | [2] | [4] | [5] | [8] | [18] | [9] | [10] | [11] | [12]

O=c1[nH]c2ccccc2n1C1CCN(CCCC(c2ccc(F)cc2)c2ccc(F)cc2)CC1
not listed: [1] | [6] | [7] | [14] | [15]
inactive: all other assays above

Nc1nc(=S)[nH][nH]1
not listed: [1] | [5] | [7] | [8] | [9] | [15] | [17] | [19]
inactive: all other assays above

CCOP(=O)(OCC)OC(=CCl)c1ccc(Cl)cc1Cl
inactive: [2] | [3] | [13] | [8] | [9] | [10] | [11] | [12]
active: [16] 26 µM | [18] 100 µM

O=[N+]([O-])c1cc([As](=O)(O)O)ccc1O
not listed: [1] | [3] | [5] | [7] | [14] | [15] | [18] | [19]
inactive: all other assays above
